# Data published in PubChem BioAssay (NCATS).
# Records with an inconclusive call do not appear. Calls of active or inactive are those of the source. The call rests on the fitted dose curve.
# Molecular target: Atrial natriuretic peptide receptor 1 (Homo sapiens) (UniProt P16066)
# Assay: Natriuretic polypeptide receptor (hNpr1) antagonism - Pilot CMLD screen (AID 1347052)
# Settings: HEK293 hNpr1 GloSensor cGMP luminescence, ANP-stimulated; series mostly up to 9.22 µM; activity change, negative = inhibition: at the top concentration
# Experimental: In order to identify small molecular compounds that inhibit the hNpr1 receptor we developed a high-throughput assay to measure inhibition of the guanylate cyclase activity of the receptor. cGMP production was measured using a circular permutated Firefly luciferase (FLuc) enzyme functionally linked to the cGMP binding domain of human phosphodiesterase 5 (GloSensor technology pGS-40F, (Fan, F. et al. 2008). The cGMP-sensor was expressed in human embryonic kidney 293 (HEK-293) cells and FLuc activity was measured after stimulation with hNrp agonist peptide. hNrp agonists activates the receptor's associated guanylyl cyclase (GC) domain producing cGMP which then binds to the GloSensor resulting in FLuc activation, the enzymatic activity of which can be measured as bioluminescence with addition of luciferin substrate.
# This assay was initially piloted by testing with a small library of specialty compounds.
# PROTOCOL TABLES (as described by Inglese J, Shamu CE and Guy RK. 2007)
# SEQUENCE No. (e.g., 1, 2, 3, etc.); […] (e.g., Cells, Incubation, Reagent, etc.); VALUE and DESCRIPTION.
# 1. Cells. Seed 1500 HEK293 cGMP-sensor cells expressing hNpr1 per well in 4uL into Greiner 1536-well white/solid bottom high base, tissue culture-treated plates.
# 2. Incubation. Incubate plated cells at 37C in 5% CO2, 95% RH overnight.
# 3. Reagent. Add 1uL per well GloSensor reagent from Promega (2% final concentration) or CO2 independent media vehicle control to respective columns of Greiner 1536-well plates.
# 4. Incubation. Incubate plated cells at room temperature for 2 h, protect from light.
# 5. Compounds. Library compounds and A-71915 control added at 23 nL per well, transferred by Pin Tool.
# 6. Incubation. Incubate plated cells for 30 min. at room temperature, protect from light.
# 7. Detector. GloSensor baseline pre-read luminescence measured using CCD-based camera (Viewlux).
# 8. Compound. Add 1uL of hNppA peptide to 0.1 nM final concentration to stimulate hNpr1 or CO2 independent media as vehicle control.
# 9. Incubation. Incubate treated cells at room temperature for 20 min., protect from light.
# 10. Detector. GloSensor post-hNppA luminescence measured using CCD-based camera (Viewlux).
# NOTES (numbers refer to Sequence numbers above)
# 1. HEK293 cells expressing hNpr1 and GIP/pGS-40F grown to 85-95% confluence (48-72 h) in T175 culture flasks (CO2 independent media supplemented with 10% FBS, 1% Pen/Strep antibiotics and 1 ug/mL puromycin). Trypsinize and harvest cells from T175 culture flasks and filter through 40 um cell strainer. Cells counted with Invitrogen Countess (30,000,000 - 50,000,000 cells/flask). Cells diluted to a final concentration of 375 cells/uL in CO2 independent media and a Millipore multidrop used to dispense 1500 cells per well (4uL/well) into 13 1536-well Greiner White/Solid bottom, high base tissue-culture treated (TC) plates and one Aurora 1536-well Black/Clear bottom, low base, TC plate (for visual inspection of cell health throughout the duration of the assay).
# 2. Cells incubated overnight at ambient temperature, 24 h. at 37C in 95% RH incubator protected from light, covered with metal lid with gas-exchange holes.
# 3. Prepare GloSensor Reagent (Promega): Reconstitute GloSensor luciferase substrate by adding 8.2mL Hepes buffer to 250mg substrate, mix well, protect from light and stored at -80C. Prepare a fresh 12% GloSensor solution in CO2 independent supplemented plating media (see above). Mix well and store at ambient temperature, protected from light. 1uL 12% GloSensor Luciferase Reagent added (2% final concentration) to respective columns of 13 x 1536-well Greiner plate with BioRaptr, 1uL CO2 independent plating media added to respective columns as vehicle control with BioRaptr.
# 4. Cells incubated for 2 h. at ambient temperature, protected from light with metal lid with gas-exchange holes.
# 5. A-71915 stock solution prepared (10 mM in DMSO). […]
# On the % scale 0 is the no-effect control and ±100 the full control effect; potency means the concentration at half of the fitted maximal effect.
# Atrial natriuretic peptide receptor 1 (Homo sapiens), sequence (P16066 whole entry, looked up): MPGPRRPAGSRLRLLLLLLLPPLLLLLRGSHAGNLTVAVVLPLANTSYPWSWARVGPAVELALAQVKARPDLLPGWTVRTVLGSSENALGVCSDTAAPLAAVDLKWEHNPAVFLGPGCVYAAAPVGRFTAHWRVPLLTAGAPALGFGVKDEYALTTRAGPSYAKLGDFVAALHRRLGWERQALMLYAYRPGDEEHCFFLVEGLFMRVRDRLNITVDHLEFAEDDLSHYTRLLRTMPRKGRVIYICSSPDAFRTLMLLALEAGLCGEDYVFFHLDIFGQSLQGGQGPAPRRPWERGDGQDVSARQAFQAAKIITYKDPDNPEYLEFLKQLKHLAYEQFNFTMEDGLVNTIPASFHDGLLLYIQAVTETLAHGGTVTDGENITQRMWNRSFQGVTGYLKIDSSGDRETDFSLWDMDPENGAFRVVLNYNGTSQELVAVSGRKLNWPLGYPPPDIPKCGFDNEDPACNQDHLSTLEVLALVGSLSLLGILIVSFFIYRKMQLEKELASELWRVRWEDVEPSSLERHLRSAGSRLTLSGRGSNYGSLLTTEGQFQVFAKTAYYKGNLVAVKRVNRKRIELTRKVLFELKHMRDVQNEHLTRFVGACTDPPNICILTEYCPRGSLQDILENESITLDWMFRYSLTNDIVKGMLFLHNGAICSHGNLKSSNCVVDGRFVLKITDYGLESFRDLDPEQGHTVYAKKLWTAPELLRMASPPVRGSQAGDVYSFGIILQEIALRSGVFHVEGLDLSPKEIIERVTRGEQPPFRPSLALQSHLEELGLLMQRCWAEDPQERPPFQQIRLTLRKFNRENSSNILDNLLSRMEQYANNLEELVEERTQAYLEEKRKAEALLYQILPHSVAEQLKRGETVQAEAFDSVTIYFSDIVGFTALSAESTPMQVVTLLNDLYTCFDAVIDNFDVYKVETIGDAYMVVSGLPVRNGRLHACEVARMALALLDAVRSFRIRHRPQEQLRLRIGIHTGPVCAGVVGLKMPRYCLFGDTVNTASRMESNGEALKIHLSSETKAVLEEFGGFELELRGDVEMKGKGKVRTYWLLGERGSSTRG
SMILES,"activity change, negative = inhibition",Potency
COC(=O)C1=C(C(=O)OC)[C@@H]2N(C)c3ccccc3[C@@]23C[C@@H](C(=O)OC)N(C(=O)NC2CCCC2)C3=N1,-0.147% (inactive),
COC(=O)C1=C(C)N(CC2CC2)C(=NCCc2cccnc2)NC1c1ccccc1 (stereo not given),-8.4% (inactive),
C[C@@H]1C=CCC(=O)N[C@@H](c2ccccc2)[C@H](C)C=CCC(=O)N[C@@H]1c1ccccc1,2.44% (inactive),
C=CCOC(=O)N[C@@H](c1coc2ccccc2c1=O)[C@@H](C)C=CCC(=O)OC,-1.48% (inactive),
O=C1C[C@@H](c2ccccc2)[C@H](c2ccc(Br)cc2)O1,0.419% (inactive),
COC(=O)CCC(=O)OC1(C)C(=O)C=C2C=C(C3CC3)N(CCc3c[nH]c4ccccc34)C=C2C1=O (stereo not given),0.704% (inactive),
C=CC[C@@](C(C)=O)(C(=O)OC)[C@@H](NC(=O)OC(C)(C)C)c1ccccc1,0.419% (inactive),
N#Cc1ccc2c(c1)C[C@]1(CCCCN3C(=O)c4ccccc4C3=O)Oc3cc(-c4ccccc4)oc(=O)c3[C@H]2O1,-24.9% (inactive),
COc1cccc([C@H](O)Cn2cc(-c3ccc(CON=C(C)C)cc3)nn2)c1,-1.21% (inactive),
COC(=O)C1=C(C(=O)OC)[C@@H]2N(Cc3ccccc3)c3ccccc3[C@@]23C[C@@H](C(=O)OC)N(C(=O)NCc2ccccc2)C3=C1,0.031% (inactive),
CN1c2ccccc2[C@@]2(O)C(=O)[C@@]1(C)[C@@H]1c3ccccc3C[C@H]12,-10% (inactive),
COC(=O)[C@H]1[C@H](C)[C@@]2(O)c3ccccc3N(C)[C@@]1(C)[C@H]2O,3.21% (inactive),
CC(C)[C@@H](OCc1ccccc1)[C@H](C)C=NO[C@H](C)c1cn([C@H](CO)Cc2ccccc2)nn1,0.442% (inactive),
COC(=O)N[C@@H](C=Cc1ccco1)[C@]1(C(=O)OC)CCCC1=O,-0.459% (inactive),
COC1=C[C@@H](C(=O)N[C@H]2CCCC[C@H]2NC(C)=O)[C@]2(C)Cc3ccccc3[C@H]2CC1=O,0.359% (inactive),
COC(=O)CCCC1=CC2=CC(=O)C(C)(O)C(=O)C2=CO1 (stereo not given),-0.375% (inactive),
CCN1C(=O)N[C@@H](c2ccccc2)[C@H](C(=O)OC)[C@H]1C,4.16% (inactive),
C=C(Nc1ccc(OC)cc1)C(=O)OC,2.61% (inactive),
COc1cccc([C@@H]2Oc3ccc(Br)cc3C(=O)[C@@H]2OC(=O)N[C@H](C)C2CCCCC2)c1,0.2% (inactive),
COc1ccc(C=CNC(=O)c2ccc(OC)cc2)cc1,-2.07% (inactive),

SMILES,"activity change, negative = inhibition",Potency
FC(F)(F)c1cc(NC(=S)Nc2ccc3ccccc3c2)cc(C(F)(F)F)c1,-1.71% (inactive),
COC(=O)C1=C(C)N(Cc2ccccc2)C(=NCC2CC2)NC1c1ccccc1 (stereo not given),,inactive
COC(=O)C(C(C)=O)[C@@H](NC(=O)OC(C)(C)C)c1ccccc1 (stereo not given in full),1.22% (inactive),
COCCN1C(=O)N(C)C(c2ccccc2)C(C(C)=O)=C1C (stereo not given),3.85% (inactive),
COC(=O)C1=C(C)N(Cc2ccccc2)C(=NCc2ccc(OC)cc2)NC1c1cccc(F)c1 (stereo not given),-1.44% (inactive),
COc1ccc([C@]23Cc4ccccc4[C@H](O2)C2=C(CC4(CCCCC4)OC2=O)O3)cc1,-1.94% (inactive),
CCOC(=O)NN=C1C[C@@H](O)[C@@H](O)[C@@H]2[C@H]3C(=O)N(C[C@@H]4CCCO4)C(=O)[C@@H]3CC[C@H]12,2.18% (inactive),
O=C(Oc1ccccc1)[C@H]1O[C@H]1c1ccccc1,-5.16% (inactive),
COC(=O)C1=C(C)N(CC2CC2)C(=O)NC1CCc1ccccc1 (stereo not given),-5.63% (inactive),
CC(CCN1CCCc2nc(C)c(C)cc21)=NO[C@@H](C)c1cc(-c2c(C)cc(C)cc2C)no1,,inactive
C=CCOC(=O)NC(CC(=Nc1ccc(OC)cc1)C(=O)OC)c1ccccc1 (stereo not given),0.383% (inactive),
CC(C)(C)OC(=O)C1=NOC2(C=CC(=O)C=C2)C1,,376 nM (active)
COC(=O)N1C(C2CC2)=Cc2ccccc2C1CC(C)=O (stereo not given),,inactive
COc1ccc(COC(=O)NN=C2C[C@@H](O)[C@@H](O)[C@@H]3[C@H]4C(=O)N(c5ccc(F)cc5F)C(=O)[C@@H]4CC[C@H]23)cc1,1.84% (inactive),
C[C@H]1Cc2c(COc3ccccc3)nc3c(c2CO1)CN(C(=O)c1cccnc1)CC3,-2.24% (inactive),
C=C(CCN1C=C(C(C)=O)C(c2ccccc2)NC1=O)c1ccc(OC)cc1 (stereo not given),-3.26% (inactive),
CC(C)=NO[C@@H](C)CN1CCCc2nc(C)c(C)cc21,6.04% (inactive),
OC[C@H]1O[C@H](C#Cc2ccccc2)C=C[C@H]1O,-0.868% (inactive),
C(=Cc1nc(-c2ccccc2)oc1Nc1ccc2ccccc2c1)c1ccccc1,,inactive
CCc1cc2c(nc1CC)CCN(CCC(C)=NOC[C@@H](O)COCc1ccco1)C2,3.43% (inactive),
